Calls of active or inactive are those of the source.
How the values were obtained:
[1] = small molecules captured by biotinylated probe aFSTL3 – biochemical, small-molecule microarray, fluorescence 635/667, stem cell growth factor project, primary screen (AID 1064); details: higher = more signal;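 also: measures binding of the biotinylated anti-FSTL3 antibody to printed compounds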
[2] = binders from COS7 lysate, DM2A8 probe, primary screen, torsin A project, cell lysate, small-molecule microarray, fluorescence 635/667 (AID 1065); details: higher = more signal, COS7 lysate expressing mutant human TOR1A
[3] = small molecules captured by biotinylated probe aFGF2 – biochemical, small-molecule microarray, fluorescence 635/667, stem cell growth factor project, primary screen (AID 1067); details: higher = more signal;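 also: measures binding of biotinylated aFGF2 protein to printed compounds on slides; z-score merges feature fluorescence and signal-to-noise across triplicate slides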
[4] = small molecules captured by biotinylated probe aFGF10 – biochemical, small-molecule microarray, fluorescence 635/667, stem cell growth factor project, primary screen (AID 1071); details: higher = more signal;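 also: score merges 667 nm spot intensity and signal to noise from triplicate slides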
[5] = molecular target: Neurogenic locus notch homolog protein 2 (Homo sapiens) (UniProt Q04721); test: small molecules binding Notch2 protein – biochemical, small-molecule microarray, 635 nm fluorescence, stem cell growth factors, primary screen (AID 1073); details: higher = more signal
Sequence of Neurogenic locus notch homolog protein 2 (Homo sapiens) (Q04721 whole entry, looked up, canonical isoform): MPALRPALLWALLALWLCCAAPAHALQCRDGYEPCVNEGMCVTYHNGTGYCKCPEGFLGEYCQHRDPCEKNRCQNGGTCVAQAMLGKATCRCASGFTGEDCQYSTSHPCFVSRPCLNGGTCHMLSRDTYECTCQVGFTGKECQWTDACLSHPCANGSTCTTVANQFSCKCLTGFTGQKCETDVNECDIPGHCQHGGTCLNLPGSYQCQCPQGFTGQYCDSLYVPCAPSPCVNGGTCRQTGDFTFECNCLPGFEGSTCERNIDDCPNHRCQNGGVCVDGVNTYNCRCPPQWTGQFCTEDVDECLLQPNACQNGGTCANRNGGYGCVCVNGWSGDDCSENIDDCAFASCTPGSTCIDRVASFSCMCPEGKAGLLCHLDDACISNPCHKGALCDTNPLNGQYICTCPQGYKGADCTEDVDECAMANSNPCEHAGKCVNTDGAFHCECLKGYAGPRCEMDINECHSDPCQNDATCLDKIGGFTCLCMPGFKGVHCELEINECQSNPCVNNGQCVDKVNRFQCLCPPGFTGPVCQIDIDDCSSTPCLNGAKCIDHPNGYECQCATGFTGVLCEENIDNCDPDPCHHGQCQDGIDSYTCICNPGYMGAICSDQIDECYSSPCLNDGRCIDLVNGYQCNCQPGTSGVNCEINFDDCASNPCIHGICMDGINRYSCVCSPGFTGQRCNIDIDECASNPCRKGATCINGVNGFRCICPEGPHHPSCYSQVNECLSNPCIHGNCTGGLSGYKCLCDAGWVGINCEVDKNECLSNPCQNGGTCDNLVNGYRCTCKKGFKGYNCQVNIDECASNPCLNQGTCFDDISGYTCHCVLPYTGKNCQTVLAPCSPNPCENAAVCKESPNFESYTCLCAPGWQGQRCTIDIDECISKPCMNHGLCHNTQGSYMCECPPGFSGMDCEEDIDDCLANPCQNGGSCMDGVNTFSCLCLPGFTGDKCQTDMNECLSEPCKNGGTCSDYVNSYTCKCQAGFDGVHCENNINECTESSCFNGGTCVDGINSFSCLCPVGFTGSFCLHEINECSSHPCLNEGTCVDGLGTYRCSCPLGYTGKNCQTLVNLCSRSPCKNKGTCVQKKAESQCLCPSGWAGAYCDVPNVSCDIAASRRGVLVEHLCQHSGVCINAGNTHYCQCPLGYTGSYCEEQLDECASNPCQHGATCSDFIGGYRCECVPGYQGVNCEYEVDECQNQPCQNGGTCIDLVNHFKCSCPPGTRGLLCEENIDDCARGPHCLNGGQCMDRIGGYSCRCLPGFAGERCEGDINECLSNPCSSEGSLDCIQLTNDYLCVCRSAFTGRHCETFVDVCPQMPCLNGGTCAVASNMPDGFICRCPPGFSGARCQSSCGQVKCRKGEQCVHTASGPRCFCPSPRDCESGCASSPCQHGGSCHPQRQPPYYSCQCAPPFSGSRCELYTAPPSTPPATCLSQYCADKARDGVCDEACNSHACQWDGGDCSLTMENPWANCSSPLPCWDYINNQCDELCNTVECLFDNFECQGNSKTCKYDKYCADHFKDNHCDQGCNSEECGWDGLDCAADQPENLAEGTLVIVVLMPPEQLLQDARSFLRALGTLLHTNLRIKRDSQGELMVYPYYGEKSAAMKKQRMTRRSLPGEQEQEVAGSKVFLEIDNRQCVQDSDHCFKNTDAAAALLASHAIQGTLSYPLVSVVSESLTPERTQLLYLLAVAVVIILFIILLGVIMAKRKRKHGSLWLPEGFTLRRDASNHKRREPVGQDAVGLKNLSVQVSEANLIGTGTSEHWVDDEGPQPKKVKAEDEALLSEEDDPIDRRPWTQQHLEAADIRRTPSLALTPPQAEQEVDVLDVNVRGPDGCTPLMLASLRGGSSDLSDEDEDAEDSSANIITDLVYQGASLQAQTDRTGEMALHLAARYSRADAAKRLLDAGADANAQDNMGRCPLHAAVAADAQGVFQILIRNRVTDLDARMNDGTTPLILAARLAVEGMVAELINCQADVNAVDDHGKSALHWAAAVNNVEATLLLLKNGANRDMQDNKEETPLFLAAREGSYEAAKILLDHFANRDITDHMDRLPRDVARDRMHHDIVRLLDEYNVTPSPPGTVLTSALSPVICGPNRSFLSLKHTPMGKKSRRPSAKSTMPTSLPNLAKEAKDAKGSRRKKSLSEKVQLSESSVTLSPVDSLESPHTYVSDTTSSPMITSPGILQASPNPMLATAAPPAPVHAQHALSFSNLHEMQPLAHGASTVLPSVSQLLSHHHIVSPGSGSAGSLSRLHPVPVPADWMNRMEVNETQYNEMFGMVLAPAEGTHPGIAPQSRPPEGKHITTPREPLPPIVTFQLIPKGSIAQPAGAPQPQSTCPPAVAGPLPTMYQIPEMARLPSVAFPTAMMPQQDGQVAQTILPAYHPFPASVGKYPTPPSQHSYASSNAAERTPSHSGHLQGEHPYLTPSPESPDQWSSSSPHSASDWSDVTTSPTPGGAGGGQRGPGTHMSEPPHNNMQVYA

[6] = molecular target: Pro-neuregulin-1, membrane-bound isoform (Homo sapiens) (UniProt Q02297); test: small molecules binding neuregulin-1 protein – biochemical, small-molecule microarray, fluorescence 635/667, psychiatric disease protein project, primary screen (AID 1075); details: NRG1 binding, 635 nm fluorescence, higher = more signal;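 also: score combines 667 nm spot fluorescence with signal to noise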
Sequence of Pro-neuregulin-1, membrane-bound isoform (Homo sapiens) (Q02297 whole entry, looked up, the tested form may be a part, canonical isoform): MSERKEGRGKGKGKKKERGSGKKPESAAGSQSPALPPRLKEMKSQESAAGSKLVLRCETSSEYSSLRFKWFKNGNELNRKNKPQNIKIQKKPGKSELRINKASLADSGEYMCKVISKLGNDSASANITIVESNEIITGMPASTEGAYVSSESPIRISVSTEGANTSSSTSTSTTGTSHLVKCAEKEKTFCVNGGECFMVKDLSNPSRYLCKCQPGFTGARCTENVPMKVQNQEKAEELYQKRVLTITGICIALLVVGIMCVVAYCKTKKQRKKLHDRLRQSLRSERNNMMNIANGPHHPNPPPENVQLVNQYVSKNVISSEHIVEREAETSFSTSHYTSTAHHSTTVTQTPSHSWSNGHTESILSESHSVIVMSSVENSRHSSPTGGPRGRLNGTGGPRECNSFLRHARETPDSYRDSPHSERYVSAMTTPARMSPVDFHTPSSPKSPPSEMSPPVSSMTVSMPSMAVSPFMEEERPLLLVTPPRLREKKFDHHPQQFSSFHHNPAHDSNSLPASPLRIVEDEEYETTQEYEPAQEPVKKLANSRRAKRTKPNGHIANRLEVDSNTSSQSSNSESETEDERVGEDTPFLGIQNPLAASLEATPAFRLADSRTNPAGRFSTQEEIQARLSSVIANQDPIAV

[7] = system: Neuregulin-1 EGF-like domain; test: small molecules binding NRG1 EGF domain – biochemical, small-molecule microarray, 635 nm fluorescence, primary screen (AID 1081); details: higher = more signal;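 also: binding of the protein to compounds printed on small-molecule microarray slides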
[8] = FRG1 expression reporter modulators in myotubes – cell-based, C2C12 myotubes, firefly/Renilla luciferase, luminescence, FRG1 inhibition for FSHD, primary screen (AID 1084); details: FRG1 promoter luciferase, higher = more signal, called active from +8 up or from −8 down
[9] = small molecules captured by biotinylated probe aFST – biochemical, small-molecule microarray, fluorescence 635/667, stem cell growth factor project, primary screen (AID 1086); details: higher = more signal;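 also: score merges 667 nm fluorescence with signal-to-noise of each printed compound spot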
[10] = binders of probe aHhip on microarray, primary screen, stem cell growth factor project, biochemical, small-molecule microarray, fluorescence 635/667 (AID 1087); details: higher = more signal;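 also: score merges spot fluorescence at 667nm with spot signal to noise ratio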
[11] = system: PRMT1 (protein arginine N-methyltransferase 1); test: small molecules binding arginine methyltransferase PRMT1 – biochemical, small-molecule microarray, 635 nm fluorescence, primary screen (AID 1088); details: higher = more signal;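 also: binding of Prmt1 protein to compounds spotted on small-molecule microarray slides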
[12] = growth effects on S. cerevisiae YJM789 – YJM789 clinical isolate, OD600, 24 h, basal, primary screen (AID 1089); details: higher = more signal, called active from +8 up or from −8 down;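 also: growth of clinical yeast isolate S. cerevisiae YJM 789 seeded 1000 cells per well; test concentration not given here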
[13] = S. pombe growth modifiers, basal conditions – strain 972, OD600, 24 h, no modulator, primary screen (AID 1090);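 also: basal condition with compound alone and no growth modifier present; test concentration not given here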; details: S. pombe 972 growth, higher = more signal, called active from +8 up or from −8 down
[14] = budding yeast growth modifiers under rapamycin – strain BY4716, OD600, 96 h, primary screen (AID 1091); also: test concentration not given here; details: S. cerevisiae BY4716 + rapamycin, higher = more signal, called active from +8 up or from −8 down
[15] = molecular target: Torsin-1A-interacting protein 2 (Homo sapiens) (UniProt Q8NFQ8); test: small molecules binding lysate-expressed LULL1 – cell lysate, human LULL1 lysate, 635/667 nm fluorescence, primary screen (AID 1092); details: small-molecule microarray, hLULL1 lysate binding, 635 nm fluorescence; higher = more signal;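 also: probe is lysate of COS7 cells overexpressing human LULL1; score merges per-feature 667 nm fluorescence with signal-to-noise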
Sequence of Torsin-1A-interacting protein 2 (Homo sapiens) (Q8NFQ8 whole entry, looked up): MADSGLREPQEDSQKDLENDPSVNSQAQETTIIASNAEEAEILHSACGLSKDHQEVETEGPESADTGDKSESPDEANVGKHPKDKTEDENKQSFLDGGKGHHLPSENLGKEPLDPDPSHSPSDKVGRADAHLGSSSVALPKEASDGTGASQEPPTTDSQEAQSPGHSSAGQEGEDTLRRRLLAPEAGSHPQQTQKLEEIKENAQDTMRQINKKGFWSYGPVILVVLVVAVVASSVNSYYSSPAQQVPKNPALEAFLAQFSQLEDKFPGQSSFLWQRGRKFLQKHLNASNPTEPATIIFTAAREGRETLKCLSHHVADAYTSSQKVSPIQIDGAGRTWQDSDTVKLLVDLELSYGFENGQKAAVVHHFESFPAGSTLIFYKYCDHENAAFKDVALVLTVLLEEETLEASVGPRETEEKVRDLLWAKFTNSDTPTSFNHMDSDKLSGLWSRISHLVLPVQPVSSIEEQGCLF

[16] = optical density change of DRC41 E. coli – strain DRC41, OD650, 24 h, E. coli filamentation project, primary screen (AID 1093);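 also: MC1000 strain lacking acrAB efflux and sulA so SOS filamentation is blocked; test concentration not given here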; details: E. coli DRC41 growth, higher = more signal, called active from +8 up or from −8 down
[17] = probe aLefty2 binding to arrayed compounds – biochemical, biotinylated probe, 635/667 nm fluorescence, primary screen (AID 1094); details: small-molecule microarray, higher = more signal;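 also: score merges spot fluorescence near 667 nm with spot signal-to-noise ratio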
[18] = system: Noggin (protein binding on small-molecule microarray); test: small molecules binding Noggin protein – biochemical, 635/667 nm fluorescence, primary screen (AID 1095); details: 635 nm fluorescence, higher = more signal;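 also: score merges 667 nm feature fluorescence with signal to noise over triplicate slides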
[19] = molecular target: Neurogenic locus notch homolog protein 3 (Homo sapiens) (UniProt Q9UM47); test: small molecules binding NOTCH3 protein – biochemical, 635/667 nm fluorescence, primary screen (AID 1096); details: small-molecule microarray, 635 nm fluorescence, higher = more signal
[20] = probe aEGFR binding to arrayed compounds – biochemical, biotinylated probe, 635/667 nm fluorescence, primary screen (AID 1097); details: small-molecule microarray, higher = more signal;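 also: probe is a biotinylated anti-EGFR antibody binding compounds printed on slides; score combines fluorescence near 667 nm and signal to noise of each spot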

Row | Structure (SMILES) | composite z-score [1] | composite z-score [2] | composite z-score [3] | composite z-score [4] | composite z-score [5] | composite z-score [6] | composite z-score [7] | z-score [8] | composite z-score [9] | composite z-score [10] | composite z-score [11] | z-score [12] | z-score [13] | z-score [14] | composite z-score [15] | z-score [16] | composite z-score [17] | composite z-score [18] | composite z-score [19] | composite z-score [20]
1 | COC(=O)c1ccc(OC)c(/C=C\CC(OC(C)=O)c2ccccc2)c1 (stereo not given) | 0.428 | -0.284 | -0.138 | 0.229 | 1.2 | 0.993 | 0.971 | -1.21 (inactive) | -0.405 | 0.206 | 0.31 | -1.71 (inactive) | -1.34 (inactive) | -0.0987 (inactive) | 0.879 | 0.759 (inactive) | -0.208 | 0.0928 | 0.275 | -0.115
2 | COCC1=C2[C@@H](CCc3ccccc3)OB(O)C[C@@H]2[C@@H]2C(=O)N(Cc3ccccc3)C(=O)[C@@H]2C1 | -0.505 | -0.138 | -0.0419 | 0.135 | -0.0585 | 0.0327 | -0.0593 | -3.66 (inactive) | -0.492 | -0.201 | 0.229 | -0.471 (inactive) | -1.22 (inactive) | -0.37 (inactive) | 0.295 | -0.715 (inactive) | -0.155 | 0.198 | -0.0497 | -0.132
3 | Cc1ccc(S[C@]2(C(=O)NCC(C)C)CC(=O)N(Cc3ccccc3)[C@@H]2c2ccc(CO)cc2I)cc1 | -0.0472 | 0.0315 | 0.0664 | 0.161 | 0.533 | 0.892 | 1.27 | -2.06 (inactive) | -0.325 | -0.0427 | 1.3 | -1.29 (inactive) | -0.927 (inactive) | 1.66 (inactive) | 2.55 | 0.0384 (inactive) | 0.124 | 0.8 | 0.905 | 0.0537
4 | O=C1OCCC=C[C@H]2OC34C=CCN(Cc5ccccc5)C(=O)[C@H]3N(CCCCCO)C(=O)[C@@H]4C12 (stereo not given in full) | -0.557 | 1.4 | -0.175 | -0.436 | -0.765 | 1.92 | 1.63 | -0.781 (inactive) | 0.0164 | -0.35 | 0.878 | 1.5 (inactive) | -0.0407 (inactive) | -0.188 (inactive) | 3.74 | 1.42 (inactive) | -0.171 | -0.748 | -0.483 | -0.252
5 | CN1C(=O)C2C(C1=O)C1C=C(CCCO)C2C(c2cccs2)N1C (stereo not given) | -0.855 | 1.65 | -0.2 | 0.524 | -0.508 | 0.822 | 1.19 | 0.22 (inactive) | -0.225 | -0.579 | -0.214 | -0.68 (inactive) | -0.149 (inactive) | -0.113 (inactive) | 2.69 | 0.729 (inactive) | -0.384 | -0.4 | -0.553 | -0.385
6 | CC(C)CNC(=O)[C@@]1(c2ccc([N+](=O)[O-])cc2)CC(=O)N(CC23CC4CC(CC(C4)C2)C3)[C@@H]1c1ccc(CO)cc1 | 0.158 | 1.83 | 0.0201 | 0.39 | 0.994 | 0.65 | 1.19 | -2.51 (inactive) | -0.0554 | 0.075 | 1.52 | -1.73 (inactive) | -1.1 (inactive) | 0.226 (inactive) | 2.14 | 2.86 (inactive) | 0.0054 | 0.661 | 0.708 | -0.0897
7 | C=C[C@@H](COC(C)=O)N(Cc1ccc([N+](=O)[O-])cc1)S(=O)(=O)c1ccc(Br)cc1 | 0.381 | -0.339 | 0.0258 | 0.642 | 1.1 | 0.668 | 1.12 | -1.5 (inactive) | 0.804 | -0.21 | 0.876 | -0.0928 (inactive) | -1.26 (inactive) | 3.93 (inactive) | 1.25 | 2.1 (inactive) | 0.157 | -0.0608 | 0.733 | 0.158
8 | C=C[C@H](COC(C)=O)N(Cc1ccc(OC(C)=O)c(OC)c1)S(=O)(=O)c1ccc(Br)cc1 | -0.0411 | 1.46 | 0.125 | 0.311 | 0.86 | 0.785 | 1.14 | -3.46 (inactive) | 0.413 | -0.0024 | 0.484 | -2.5 (inactive) | -1.08 (inactive) | 0.105 (inactive) | 1.81 | 1.24 (inactive) | 0.15 | 0.337 | 0.176 | 0.312
9 | COc1ccc(C#Cc2ccc3c(c2)[C@]2(C(=O)N3)[C@H](c3ccc(O)cc3)N3[C@H](c4ccccc4)[C@H](c4ccccc4)OC(=O)[C@H]3[C@@H]2C(=O)N2CCCCCCC2)cc1 | 3.42 | 0.524 | 0.858 | 0.488 | 1.39 | 1.01 | 1.25 | -0.263 (inactive) | 3.25 | 0.0914 | 1.55 | -1.51 (inactive) | -0.0733 (inactive) | 1.15 (inactive) | 4.08 | 0.484 (inactive) | 1.61 | 1.86 | 1.07 | 0.778
10 | Cc1ccc(S[C@]2(C(=O)NC3CC3)CC(=O)N(C3CCCCC3)[C@@H]2c2ccc(CO)cc2I)cc1 | -0.208 | 0.298 | -0.0328 | 0.48 | 1.03 | 1.29 | 1.31 | -4.48 (inactive) | 0.431 | 0.118 | 1.53 | 0.0615 (inactive) | 0.532 (inactive) | 1.38 (inactive) | 2.6 | 1.26 (inactive) | -0.138 | 0.659 | 1.06 | -0.0703

Source: PubChem BioAssay
